Measurements as given in the supplement of paper PMC12282887.
± gives the standard deviation of the averaged measurements.

Legend:
Experiment in all cases: promoter activity interaction Z-score (Lux/OD deviation from empty-vector control); higher = stronger promoter induction by the compound
[1] = system: E. coli BW25113 acrABp lux reporter
Outline: (§1)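 At 37°C, E. coli BW25113 reporter cultures in 40 µl LB Lennox in 384-well plates were read for OD600 and luminescence every 30 min for 12 h. Windows were 0–8 h for wild type and 1–9 h for deletion strains, and wells under 10% of the median growth value were removed. The score is the Z-transformed residual of growth-normalised luminescence against a control fit.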

[2] = system: E. coli BW25113 micFp lux reporter
Outline: as §1

[3] = system: E. coli BW25113 ompFp lux reporter
Outline: as §1

[4] = system: E. coli BW25113 robp lux reporter
Outline: as §1

[5] = system: E. coli BW25113 soxSp lux reporter
Outline: as §1

[6] = system: E. coli BW25113 tolCp lux reporter
Outline: as §1

[7] = 0.063 µg/ml, genetic background: wild type
[8] = 0.063 µg/ml, genetic background: ΔmarA
[9] = 0.063 µg/ml, genetic background: Δrob
[10] = 0.063 µg/ml, genetic background: ΔsoxS
[11] = 0.13 µg/ml, genetic background: wild type
[12] = 0.13 µg/ml, genetic background: ΔmarA
[13] = 0.13 µg/ml, genetic background: Δrob
[14] = 0.13 µg/ml, genetic background: ΔsoxS
[15] = 0.25 µg/ml, genetic background: wild type
[16] = 0.25 µg/ml, genetic background: ΔmarA
[17] = 0.25 µg/ml, genetic background: Δrob
[18] = 0.25 µg/ml, genetic background: ΔsoxS
[19] = 0.51 µg/ml, genetic background: wild type
[20] = 0.51 µg/ml, genetic background: ΔmarA
[21] = 0.51 µg/ml, genetic background: Δrob
[22] = 0.51 µg/ml, genetic background: ΔsoxS

N=C(NCCCCCCNC(=N)NC(=N)Nc1ccc(Cl)cc1)NC(=N)Nc1ccc(Cl)cc1 [Chlorhexidine]
promoter activity interaction Z-score [1, 7]: 0.528 ± 0.15
promoter activity interaction Z-score [1, 8]: 0.456 ± 1.1
promoter activity interaction Z-score [1, 9]: -0.0468 ± 0.34
promoter activity interaction Z-score [1, 10]: -0.413 ± 0.67
promoter activity interaction Z-score [1, 11]: 0.229 ± 0.18
promoter activity interaction Z-score [1, 12]: -0.312 ± 0.48
promoter activity interaction Z-score [1, 13]: -0.0734 ± 0.14
promoter activity interaction Z-score [1, 14]: 0.339 ± 0.46
promoter activity interaction Z-score [1, 15]: 0.27 ± 0.26
promoter activity interaction Z-score [1, 16]: -0.147 ± 0.57
promoter activity interaction Z-score [1, 17]: 0.135 ± 0.15
promoter activity interaction Z-score [1, 18]: 0.108 ± 0.19
promoter activity interaction Z-score [1, 19]: -0.0541 ± 0.33
promoter activity interaction Z-score [1, 20]: 0.0169 ± 0.15
promoter activity interaction Z-score [1, 21]: 0.0299 ± 0.11
promoter activity interaction Z-score [1, 22]: 0.236 ± 0.23
promoter activity interaction Z-score [2, 7]: -0.138 ± 0.035
promoter activity interaction Z-score [2, 8]: 0.119 ± 0.018
promoter activity interaction Z-score [2, 9]: -0.0387 ± 0.0014
promoter activity interaction Z-score [2, 10]: -0.423 ± 0.21
promoter activity interaction Z-score [2, 11]: -0.207 ± 0.061
promoter activity interaction Z-score [2, 12]: -0.0564 ± 0.12
promoter activity interaction Z-score [2, 13]: -0.0382 ± 0.027
promoter activity interaction Z-score [2, 14]: -0.0137 ± 0.079
promoter activity interaction Z-score [2, 15]: 0.112 ± 0.098
promoter activity interaction Z-score [2, 16]: -0.0647 ± 0.035
promoter activity interaction Z-score [2, 17]: -0.172 ± 0.038
promoter activity interaction Z-score [2, 18]: -0.0807 ± 0.32
promoter activity interaction Z-score [2, 19]: -0.4228 ± 0.0029
promoter activity interaction Z-score [2, 20]: -0.153 ± 0.15
promoter activity interaction Z-score [2, 21]: -0.204 ± 0.03
promoter activity interaction Z-score [2, 22]: 0.196 ± 0.032
promoter activity interaction Z-score [3, 7]: 0.348 ± 0.12
promoter activity interaction Z-score [3, 8]: 0.307 ± 0.032
promoter activity interaction Z-score [3, 9]: 0.502 ± 0.096
promoter activity interaction Z-score [3, 10]: 0.129 ± 0.63
promoter activity interaction Z-score [3, 11]: 0.528 ± 0.026
promoter activity interaction Z-score [3, 12]: -0.185 ± 0.099
promoter activity interaction Z-score [3, 13]: 0.2991 ± 0.00077
promoter activity interaction Z-score [3, 14]: 0.714 ± 0.18
promoter activity interaction Z-score [3, 15]: 0.176 ± 0.12
promoter activity interaction Z-score [3, 16]: 0.161 ± 0.18
promoter activity interaction Z-score [3, 17]: 0.332 ± 0.15
promoter activity interaction Z-score [3, 18]: 0.376 ± 0.19
promoter activity interaction Z-score [3, 19]: 0.552 ± 0.14
promoter activity interaction Z-score [3, 20]: 0.909 ± 0.66
promoter activity interaction Z-score [3, 21]: 0.866 ± 0.037
promoter activity interaction Z-score [3, 22]: 1.02 ± 0.32
promoter activity interaction Z-score [4, 7]: 0.375 ± 0.078
promoter activity interaction Z-score [4, 8]: 0.214 ± 0.35
promoter activity interaction Z-score [4, 9]: 0.423 ± 0.27
promoter activity interaction Z-score [4, 10]: 0.406 ± 0.057
promoter activity interaction Z-score [4, 11]: 0.674 ± 0.55
promoter activity interaction Z-score [4, 12]: -0.0996 ± 0.54
promoter activity interaction Z-score [4, 13]: 0.374 ± 0.39
promoter activity interaction Z-score [4, 14]: 0.814 ± 0.61
promoter activity interaction Z-score [4, 15]: 0.416 ± 0.24
promoter activity interaction Z-score [4, 16]: -0.53 ± 0.44
promoter activity interaction Z-score [4, 17]: 0.48 ± 0.31
promoter activity interaction Z-score [4, 18]: 0.422 ± 0.89
promoter activity interaction Z-score [4, 19]: -0.214 ± 0.33
promoter activity interaction Z-score [4, 20]: 0.504 ± 0.37
promoter activity interaction Z-score [4, 21]: 0.258 ± 0.6
promoter activity interaction Z-score [4, 22]: 0.18 ± 0.19
promoter activity interaction Z-score [5, 7]: -0.0504 ± 0.14
promoter activity interaction Z-score [5, 8]: 0.0857 ± 0.028
promoter activity interaction Z-score [5, 9]: 0.21 ± 0.1
promoter activity interaction Z-score [5, 10]: 0.0523 ± 0.26
promoter activity interaction Z-score [5, 11]: 0.0248 ± 0.062
promoter activity interaction Z-score [5, 12]: 0.0401 ± 0.18
promoter activity interaction Z-score [5, 13]: -0.0238 ± 0.042
promoter activity interaction Z-score [5, 14]: 0.276 ± 0.16
promoter activity interaction Z-score [5, 15]: 0.0242 ± 0.039
promoter activity interaction Z-score [5, 16]: 0.138 ± 0.13
promoter activity interaction Z-score [5, 17]: 0.236 ± 0.22
promoter activity interaction Z-score [5, 18]: 0.165 ± 0.005
promoter activity interaction Z-score [5, 19]: -0.166 ± 0.08
promoter activity interaction Z-score [5, 20]: 0.198 ± 0.063
promoter activity interaction Z-score [5, 21]: -0.014 ± 0.063
promoter activity interaction Z-score [5, 22]: -0.0376 ± 0.072
promoter activity interaction Z-score [6, 7]: 0.313 ± 0.44
promoter activity interaction Z-score [6, 8]: 0.0546 ± 1.2
promoter activity interaction Z-score [6, 9]: 0.212 ± 0.98
promoter activity interaction Z-score [6, 10]: 0.135 ± 0.81
promoter activity interaction Z-score [6, 11]: 0.112 ± 0.076
promoter activity interaction Z-score [6, 12]: -0.214 ± 1.4
promoter activity interaction Z-score [6, 13]: -0.155 ± 0.64
promoter activity interaction Z-score [6, 14]: 0.18 ± 2
promoter activity interaction Z-score [6, 15]: -0.564 ± 0.81
promoter activity interaction Z-score [6, 16]: -0.365 ± 0.86
promoter activity interaction Z-score [6, 17]: 0.568 ± 0.35
promoter activity interaction Z-score [6, 18]: 0.574 ± 0.065
promoter activity interaction Z-score [6, 19]: -0.539 ± 0.4
promoter activity interaction Z-score [6, 20]: 0.431 ± 0.064
promoter activity interaction Z-score [6, 21]: -0.613 ± 0.62
promoter activity interaction Z-score [6, 22]: 0.378 ± 0.96
